Source: PubChem
Most compounds without a hit are left out; they make up all but 0.58% or so of the library.
FadD28 binding: M. tuberculosis FadD28 bisubstrate binding inhibition | inhibition, % at 12.5 µM | FadD28 bisubstrate probe binding, fluorescence polarization | 360,000 tested, 0.22% active; in the data active = inhibition above about 8.5%, passing the limit was not always enough
Y pestis TopoI: blocks Yersinia pestis topoisomerase I activity; activity, % at 10 µM; Y. pestis Topo-I cleavage product accumulation, plate reader; 360,000 tested, 0.064% active; in the data active = activity above about 50%, passing the limit was not always enough
TcdB GH inh: blocks C. difficile toxin B glycohydrolase activity; 350,000 tested, 0.24% active; P18177; inhibition, % at 9.99 µM; TcdB glycohydrolase enzymatic assay, plate reader; in the data active = inhibition above about 10%
BioA inh: inhibitors of Mycobacterium tuberculosis BioA enzyme. purified M. tuberculosis BioA enzyme, plate reader. inhibition, % at 9.99 µM. 360,000 tested, 0.096% active. AID 602481; in the data active = inhibition above about 40%
BH1578 lux ind: quorum light induction in luxS cqsA deficient V. cholerae; V. cholerae BH1578 lux reporter, luminescence, 6 h; activation, % at 18.7 µM; 350,000 tested, 0.16% active; AID 588436; in the data active = activation mostly above about 9.7%, no sharp cut-off
An asterisk follows results filed as active; i = inactive; nt = not tested or not shown; + = active, no number.

SMILES	FadD28 binding	Y pestis TopoI	TcdB GH inh	BioA inh	BH1578 lux ind
COc1cc(/C=C(\C#N)C(=O)c2ccc(O)c(O)c2)cc(I)c1O	12*	-13	-7	1	1
Nc1ccc(N=Nc2ccc(O)cc2)c(N)n1	0	-13	20*	nt	-1
O=[N+]([O-])c1cc(Cl)cc(/C=N/NC(=S)Nc2ccc(S(=O)(=O)N3CCOCC3)cc2)c1O	18*	-10	2	5	-2
CO[C@@H]1CN(C)C(=O)c2cc(NC(=O)NC(C)C)ccc2OC[C@@H](C)N(S(C)(=O)=O)C[C@H]1C	nt	nt	16*	0	nt
O=C(COC(=O)C1CCN(c2ccc(C(F)(F)F)cn2)CC1)c1ccccc1Cl	1	52*	6	0	-1
COc1cccc(C#Cc2ccc([C@H]3[C@@H](CO)N4C(=O)CN(C(=O)c5ccncc5)C[C@@H]34)cc2)c1	nt	nt	1	nt	nt
COc1ccc(NC(=O)N(C)C[C@H]2OCCCC[C@H](C)Oc3ccc(NC(=O)CCC(F)(F)F)cc3C(=O)N([C@H](C)CO)C[C@@H]2C)cc1	nt	nt	1	3	nt
S=c1nc[nH]c2c1sc1nc(-c3ccccc3)c3c(c12)CCCC3	15*	-3	1	nt	i
COC(=O)c1ccc(Cn2cnc3c(sc4nc(N5CCOCC5)c5c(c43)CCCC5)c2=O)o1	-4	52*	nt	-1	i
CC(Oc1cccc(Cl)c1)C(=O)Nc1ccccc1N1CCCCC1 (stereo not given)	-2	34	0	1	-3
COc1ccc(-c2cn3cc(C)ccc3n2)cc1F	1	10	20*	2	0
Cc1ccc(CN2C(=O)CCC2C(=O)NCc2ccc(F)cc2)cc1 (stereo not given)	-2	0	nt	nt	-1
COc1ccc(CN2C[C@@H](C)[C@H](OC)CN(C)C(=O)c3ccc(NC(C)=O)cc3OC[C@H]2C)cc1	nt	nt	-7	nt	nt
O=C(NC[C@H]1CC[C@H]2[C@H](CN2C(=O)Cc2ccncc2)O1)C1CCOCC1	nt	nt	-1	nt	nt
CCOc1ccccc1-n1c(C)nc2cc(C(=O)O)ccc21	1	12	20*	nt	-3
O=C(NCC[C@H]1CC[C@H](NS(=O)(=O)c2cccc(F)c2)[C@@H](CO)O1)C1CCOCC1	nt	nt	1	-1	nt
COc1ccc2c3c([nH]c2c1)[C@@H](CO)N(C(=O)Nc1ccccc1F)CC31CCN(C(=O)C2CC2)CC1	nt	nt	1	nt	nt
CCC(=O)N1[C@H](CO)[C@@H](c2ccccc2)C12CN(Cc1nccs1)C2	nt	nt	1	nt	nt
CCCNC(=O)N1C[C@@H](C)[C@@H](OC)CN(C)C(=O)c2cc(NS(C)(=O)=O)ccc2OC[C@H]1C	nt	nt	0	0	nt
O=C(C[C@H]1CC[C@@H](NS(=O)(=O)c2ccccc2)[C@H](CO)O1)N1CCC(Cc2ccccc2)CC1	nt	nt	1	nt	nt
CC(=C/c1ccc(C(C)C)cc1)/C=N/NC(=O)CSc1ccccn1	0	61*	0	nt	0
Cc1cc(/C=C2\SC(=S)NC2=O)c(C)[nH]1	33*	-12	0	4	0
CNC(=O)C[C@H]1CC[C@@H]2[C@H](COc3ccc(NC(=O)c4ccc(OC)cc4)cc3C(=O)N2C)O1	nt	nt	17*	13	nt
COc1ccc(C(=O)N2CCCCC2)cc1S(=O)(=O)Nc1cccc(C(=O)O)c1	0	3	0	-1	-2
N#Cc1nc(Cc2cccc3ccccc23)oc1N1CCOCC1	2	1	1	0	0
SMILES	FadD28 binding	Y pestis TopoI	TcdB GH inh	BioA inh	BH1578 lux ind
COc1ccc(NC(=O)CN(C)C(=O)CSc2nc3ccccc3s2)cc1	-5	8	1	nt	20*
COc1ccc(NC(=O)c2cc3c(CO)cnc(C)c3oc2=Nc2cccc(C)c2)c(OC)c1	-2	-2	1	3	20*
Cc1ccc(F)c(NC(=O)/C(C#N)=C(\O)c2ccc(C(C)(C)C)cc2)c1	29*	0	-2	nt	0
O=C(C[C@@H]1CC[C@@H](NC(=O)C2CCOCC2)[C@@H](CO)O1)Nc1ccc(-c2ccccc2)cc1	nt	nt	0	-1	nt
COc1ccc(-c2cn3cc(C)ccc3n2)cc1OC	-4	4	nt	8	0
COc1ccccc1NC(=O)Cn1cnc2c(oc3nc4c(cc32)CCCC4)c1=O	25*	24	0	0	0
COc1cc2nncc(SC)c2cc1OC	-1	9	11*	5	-1
O=C(COC(=O)/C=C/c1ccccc1)NC1CCCCC1	-2	7	2	-1	i
COc1cc2c(cc1N)-c1ccc(N)cc1C2=O	-3	-32	20*	-1	i
CC(=O)N(C)C[C@H]1Oc2cc(-c3ccccc3F)ccc2S(=O)(=O)N([C@@H](C)CO)C[C@@H]1C	nt	nt	-1	1	nt
COc1cccc(/C=N/Nc2ncnc(Cl)c2N)c1O	1	-3	-10	nt	7
Cc1cc(C)c2nc(Cl)c(C3NC(=O)c4ccccc4N3)cc2c1 (stereo not given)	-3	-1	-1	nt	i
C=CCn1c(-c2cccc(OCC)c2)n[nH]c1=S	-1	2	1	-2	i
NNC(=O)CNC(=O)Nc1n[nH]c(=S)s1	0	nt	10*	nt	nt
O=C(C[C@@H]1CC[C@@H](NS(=O)(=O)c2ccccc2)[C@H](CO)O1)N1CCN(c2ccccc2)CC1	nt	nt	0	nt	nt
Cc1ccc(C(=O)Nc2ncc([N+](=O)[O-])s2)cc1	2	-6	21*	0	3
Cc1ccc(NC(=O)Nc2ccc3c(c2)C(=O)N(C)[C@H]2CC[C@@H](CC(=O)O)O[C@@H]2CO3)cc1	nt	nt	-2	-3	nt
O=C1NC(=O)N(Cc2ccc(F)cc2)C(=O)/C1=C\c1ccoc1	11*	-16	0	-5	i
CCC(=O)N[C@@H]1C=C[C@@H](CC(=O)NCC2CC2)O[C@@H]1CO	nt	nt	0	nt	nt
CCN(CC)c1ncnc2scc(C3COc4ccccc4O3)c12 (stereo not given)	-1	53*	nt	2	i
C[C@@H](NC(=O)[C@@H]1[C@@H](CO)[C@@H]2Cn3c(cccc3=O)[C@@H]2N1CC1CC1)c1ccccc1	nt	nt	0	0	nt
Cc1ccc(C)c(CN2C(=O)COc3ccc(C(=O)c4ccccc4C(=O)O)cc32)c1	1	3	14*	nt	i
O=C(CN1C(=O)NC2(CCOc3ccccc32)C1=O)c1ccc(Cl)cc1 (stereo not given)	16*	-2	0	-1	i
O=c1c(O)cccc2cc(O)c(O)c(O)c12	16*	-24	-10	-4	1
Cc1cc(C=C2C(=O)c3ccccc3C2=O)c(C)n1-c1ccc(C(=O)O)cc1	-1	9	27*	nt	i
CC[C@H](C)/C=C(C)/C=C/c1cc2c(cn1)C(=O)[C@@](C)(OC(C)=O)C(O)=C2Cl	11*	13	1	3	0
Cc1cccc(Cc2c(C)nc3nc(SCC(=O)NCc4ccco4)nn3c2C)c1	-2	24	nt	39	3
CNC[C@H]1Oc2c(NS(=O)(=O)c3ccc(C)cc3)cccc2C(=O)N([C@H](C)CO)C[C@@H]1C	nt	nt	0	0	nt
N#CC1=C(N)C(C#N)(C#N)[C@H](c2cccnc2)[C@H]2CN(C(=O)OCc3ccccc3)CC=C12	-3	-9	0	3	i
